Experimental findings from PubChem BioAssay (Tox21) are described below.

Molecules are shown by their SMILES. Results filed as inconclusive are left out. The source holds several records for some structures; these can differ, active in one and inactive in another. Active and inactive are the calls of the source. Calls come from the whole dose curve; as a rule, active = well fitted activation curve with a large enough effect in the repeat runs; inconclusive = weak or mixed curves; inactive = flat fitted curve, though single readings scatter.
% is set by controls: 0 for no effect and ±100 for the full control effect; potency is the fitted concentration of half-maximal effect.

The assay in a line: A CellTox Green Cytotoxicity Assay to monitor cytotoxicity in HEK293 cells - 8 hour (AID 1224884). Note: nearly all actives have a fitted effect of over 35% in size. The conditions noted are these: CellTox Green fluorescence; series mostly up to 76.8 µM; cytotoxicity increase: at the top concentration. The text has this: National Center for Advancing Translational Sciences [NCATS]
NIH Chemical Genomics Center [NCGC]
U.S. Environmental Protection Agency [EPA]
National Institutes of Environmental Health Sciences [NIEHS]
National Toxicology Program [NTP]
Cell-based models are critical for drug discovery. Determining the natural cytotoxic effects resulting from test compounds is an essential research activity. A CellTox Green Cytotoxicity Assay to monitor cytotoxicity in real time of continues cell culture during 40 hours of the compound treatment was used to screen Tox21 10K library compounds in Hek293 cells. CellTox Green Cytotoxicity Assay is a nonlytic, homogeneous, biofluorescent method to measure cytotoxicity in cell culture after experimental manipulation. The assay system uses a proprietary asymmetric cyanine dye that is excluded from viable cells but preferentially stains the dead cell's DNA. […] Viable cells produce no appreciable increases in fluorescence. Therefore, the fluorescence signal produced by the binding interaction with dead cell DNA is proportional to cytotoxicity.
The mixture of Hek293 cell suspension and reagents were dispensed at 600cells/6 ul/well in 1536-well tissue culture treated black solid bottom plates using a Multidrop dispenser. After the assay plates were incubated at a 37 C/5% CO2 incubator for 5 hours, 23 nL of compounds dissolved in DMSO, positive and negative controls was transferred to the assay plate by a pintool work station. The plates were incubated at 37 C for 40 hours. The fluorescence intensity were measured at 0h, 8h, 16h, 24h, 32h and 40h time points using ViewLux plate reader during compound treatment.
As to `[Hg+2].[I-].[I-]`, the Potency was 49 µM (active). Consider `CCc1cc(C)cc(CC)c1-c1c(OC(=O)C(C)(C)C)n2n(c1=O)CCOCC2`, for which the “cytotoxicity increase” value was 12.4% (inactive). The same measure, in the same setting: in the case of `Cc1cc(C)cc(OP(=O)(Oc2cc(C)cc(C)c2)Oc2cc(C)cc(C)c2)c1` it was -0.737% (inactive); in that of `N#Cc1ccccc1Cl`, 2% (inactive); in that of `N#CCCSCCC#N`, 4.98% (inactive). Same read-out and setting: the same measure for `CC(C)N1C(=O)N(c2ccccc2)CSC1=NC(C)(C)C`: 14.5% (inactive). For `CC(C)CC(C)(c1ccc(O)cc1)c1ccc(O)cc1`, the Potency was 24.6 µM (active) and inactive. On to `N#Cc1c(-c2ccc(Cl)cc2)[nH]c(C(F)(F)F)c1Br`, for which the “cytotoxicity increase” value is -6.3% (inactive). The same measure, in the same setting: in the case of `CCCCCCCCCCCCCN1CC(C)OC(C)C1` (stereo not given) it was 6.34% (inactive). Still for that read-out and setting: in the case of `CCCCCCCCCBr` it was -0.702% (inactive); in that of `O=[N+]([O-])O.O=[N+]([O-])O.[Cd]`, -0.0955% (inactive).

In the case of `COC12CC[C@@]3(C[C@@H]1C(C)(O)C(C)(C)C)[C@H]1Cc4ccc(O)c5c4[C@@]3(CCN1CC1CC1)[C@H]2O5` (stereo not given in full), the Potency is 24.4 µM (active).

For `Oc1ccccc1Br`, the “cytotoxicity increase” value is -0.633% (inactive). Still for that read-out and setting: in the case of `N#C/C=C/C#N` it was 6.73% (inactive). On the same count and under the same terms, the same measure for `Nc1ccc([N+](=O)[O-])cc1Cl`: 5.33% (inactive); for `CCCCCCCCCCCCCCC(Br)C(=O)O` (stereo not given): -0.638% (inactive). Turning to `CCCCCCCCCCCCCC[P+](CCCCCC)(CCCCCC)CCCCCC` (tested in a mixture with another compound), the Potency was 24.6 µM (active). With `Clc1ccc(-c2ccccc2)cc1`, the “cytotoxicity increase” value was 8.48% (inactive). The same measure, in the same setting: the same measure for `O=C(CCCN1CCC2(CC1)C(=O)NCN2c1ccccc1)c1ccc(F)cc1`: -8.61% [at 35.3 µM] (inactive). On the same count and under the same terms, the same measure for `BrC(Br)C(Br)(Br)Br`: 21.8% (inactive); for `ClC1=C(Cl)[C@]2(Cl)[C@H]3[C@H]([C@H]4C=C[C@H]3C4)[C@@]1(Cl)C2(Cl)Cl`: -0.861% (inactive). The same measure, in the same setting: in the case of `CC(C)(C)C(O)/C(=C\c1ccc(Cl)cc1Cl)n1cncn1` (stereo not given) it was 13.8% (inactive); in that of `Oc1cc(Cl)c(Cl)c(Cl)c1`, 15.3% (inactive); in that of `CCCN(CC)CC1COC2(CCC(C(C)(C)C)CC2)O1` (stereo not given), 7.24% (inactive). On to `ClC(Cl)=C(Cl)Cl`, for which the “cytotoxicity increase” value was 1.76% (inactive). Same read-out and setting: in the case of `CC(O)C#N` (stereo not given) it was 2.23% (inactive); in that of `BrCC(Br)c1ccccc1` (stereo not given), 0.804% (inactive); in that of `CSCCCN=C=S`, 1.2% (inactive). On the same count and under the same terms, in the case of `ClCCN1CCOCC1` it was -12.1% (inactive). The same measure, in the same setting: in the case of `Clc1ccc(Oc2ccccc2)cc1` it was -3.39% (inactive). As for `Oc1ccc(C(c2ccc(O)cc2)(C(F)(F)F)C(F)(F)F)cc1`, the “cytotoxicity increase” value was 1.33% (inactive).

Regarding `Oc1ccc(C2(c3ccc(O)cc3)c3ccccc3-c3ccccc32)cc1`, the “cytotoxicity increase” value is 2.62% (inactive). On the same count and under the same terms, the same measure for `[CH3][Hg][Cl]`: 10.1% (inactive); for `CC(=[OH+])/C=C(/C)[O-].CC(=[OH+])/C=C(\C)[O-].CC(=[OH+])/C=C(\C)[O-].[Fe]`: -0.971% (inactive).

As to `c1ccc(Nc2ccc3ccccc3c2)cc1`, the Potency entry is “inactive”.

As to `CCOCCOC(C)=O`, the “cytotoxicity increase” value was -0.565% (inactive). On to `CCCCCCCCc1ccc(O)cc1`, for which the Potency is 43.9 µM (active). In the case of `CCC(C)c1cc(C(C)(C)C)cc(-n2nc3ccccc3n2)c1O` (stereo not given), the “cytotoxicity increase” value was 8.84% [at 35.3 µM] (inactive). On the same count and under the same terms, in the case of `C[C@@H](Oc1ccc(Cl)cc1Cl)C(=O)O` it was 1.5% (inactive). For `Clc1ccc(CO/N=C(\Cn2ccnc2)c2ccc(Cl)cc2Cl)c(Cl)c1`, the “cytotoxicity increase” value was 16.7% [at 35.3 µM] (inactive).
